Data: PubChem BioAssay (EPA / NIEHS)
Calls of active or inactive are those of the source. Rule for the calls: active = hit-call score of the fitted dose curve at least 0.9, where 1 is the maximum; inactive = score below 0.9.

Assay: ATG_GLI_CIS: Attagene CIS-FACTORIAL HepG2 Assay for human Zinc Finger Protein GLI1 (AID 2282945)
Conditions: HepG2, Attagene cis-factorial reporter mRNA, GLI element; actives raise or lower the signal
Description: ATG_CIS is a cell-based, multiplexed-readout assay that uses HepG2, a human liver cell line, with measurements taken at 24 hours after chemical dosing in a 24-well plate.ATG_GLI_CIS is one of 52 assay component(s) measured or calculated from the ATG_CIS assay. It is designed to make measurements of mRNA induction, a form of inducible reporter, as detected with fluorescence intensity signals by Reverse transcription polymerase chain reaction (RT-PCR) and Capillary electrophoresis technology.Data from the assay component ATG_GLI_CIS was analyzed into 1 assay endpoint. This assay endpoint, ATG_GLI_CIS, was analyzed with bidirectional fitting relative to DMSO as the negative control and baseline of activity. Using a type of inducible reporter, measures of mRNA for gain or loss-of-signal activity can be used to understand the reporter gene at the transcription factor-level as they relate to the gene GLI1. Furthermore, this assay endpoint can be referred to as a primary readout, because this assay has produced multiple assay endpoints where this one serves a reporter gene function. To generalize the intended target to other relatable targets, this assay endpoint is annotated to the dna binding intended target family, where the subfamily is zinc finger.
Human liver HepG2 cells are transiently transfected with multiple reporter transcription units (MRTUs) in 6-well plates using FuGene 6 reagent (Roche; 3 ml FuGene/1 mg DNA). The MRTU constructs are regulated by a cis-regulating element (promoter). […] A major difference between the CIS and TRANS system is that in CIS activities of endogenous TFs are measured, whereas the TRANS assay evaluates changes in activities of exogenous, chimeric NR-Gal4 proteins. […] At the end of 24 hour incubation, total RNA was isolated using TriZol reagent (Invitrogen). The isolated RNA is then reverse-transcribed using oligo(dT) primer and Mo-MLV reverse transcriptase (Invitrogen) with DNAse I (Ambion) treatment for 30 min. The one-tenth of the produced cDNA was amplified by PCR using Taq DNA polymerase (Invitrogen) and two reporter sequence-specific primers. The PCR products were fluorescently labeled by primer extension with 6-arboxyfluorescein (6-FAM) 5'-labeled reporter sequence-specific primer (2 min at 95 C, 20 s at 68 C and 10 min at 72 C) and these products were digested with 5U of HpaI (New England Biolabs) for 2h at 37 C. The fragments were purified using Qiaquick PCR columns (Qiagen), analyzed on an ABI 3130xL genetic analyzer (Applied Biosystems) with peak positions identified by using a set of X-rhodamine (ROX)-labeled MapMarker1000 molecular weight standards (BioVentures). The raw capillary electrophoresis data was processed using Attagraph software (Attagene).

SMILES	outcome	AC50
Nc1ccc(N)c2c1C(=O)c1ccccc1C2=O	inactive	
CCCCCCC(C)(C)S	inactive	
CCCC1O[C@@H]2C[C@H]3[C@@H]4CCC5=CC(=O)C=C[C@]5(C)[C@H]4[C@@H](O)C[C@]3(C)[C@]2(C(=O)CO)O1 (stereo not given in full)	inactive	
COC(=O)c1ccc(C)cc1C1=NC(C)(C(C)C)C(=O)N1 (stereo not given) (tested in a mixture with another compound)	inactive	
CCO/C=C1\N=C(c2ccccc2)OC1=O	inactive	
C[C@@H]1CCN(C(=O)[C@H](CCCN=C(N)N)NS(=O)(=O)c2cccc3c2NC[C@H](C)C3)[C@@H](C(=O)O)C1	inactive	
OCc1cccc(Oc2ccccc2)c1	inactive	
CCCCN(CCCC)C(=O)N(CCCC)CCCC		51.7 µM (active)
CC=Cc1ccc(OCC)c(O)c1	inactive	
CC1=NN(c2ccc(S(=O)(=O)O)cc2)C(=O)C1	inactive	
C1CCOC1	inactive	
COc1ccc(N=Nc2cc(C)c(N=Nc3ccc(S(=O)(=O)O)cc3)cc2OC)cc1	inactive	
ClC(c1ccccc1)(c1ccccc1)c1ccccc1	inactive	
C=C(C)C(=O)OCCOC1CC2CC1C1C=CCC21 (stereo not given)	inactive	
CCCCCCCCC=CCCCCCCCC1=NCCN1CCO	inactive	
CCc1ncc(C)[nH]1	inactive	
O=C1OC[C@H](Cc2cccc(O)c2)[C@H]1Cc1cccc(O)c1	inactive	
CCCCCCOCCOCCO	inactive	
CCCOC(=O)c1c(Cl)c(Cl)c(Cl)c(Cl)c1C(=O)OCCC		74.8 µM (active)
CN1CCOCC1	inactive	

SMILES	outcome	AC50
CC=Cc1ccc(OC)c(OC)c1	inactive	
Clc1cc(Cl)c(-c2c(Cl)c(Cl)cc(Cl)c2Cl)cc1Cl	inactive	
CCCC[P+](CCCC)(CCCC)CCCC	inactive	
CCC(C)=O	inactive	
OCc1ccc(Cl)cc1Cl	inactive	
C#CC(C)N(C)C(=O)Nc1ccc(Cl)cc1 (stereo not given)	inactive	
CSc1c(Cl)c(Cl)c(Cl)c(Cl)c1Cl		185 µM (active)
CC1CC(O)CC(C)(C)C1 (stereo not given)	inactive	
O=C1OC2(c3ccccc31)c1ccc(O)c(Br)c1Oc1c2ccc(O)c1Br	inactive	
CC1=C(Br)C(=O)C(Br)=C/C1=C(/c1ccccc1S(=O)(=O)O)c1cc(Br)c(O)c(Br)c1C	inactive	
O=C(O)c1cccnc1C(=O)O	inactive	
CCOC(=O)C(C#N)=C(c1ccccc1)c1ccccc1	inactive	
CCCC(=O)OC(C)(C)Cc1ccccc1	inactive	
Cc1cc(S(=O)(=O)O)ccc1N=Nc1c(O)ccc2ccccc12	inactive	
CCCCCCCC(=O)OCC(O)CO (stereo not given)	inactive	
COC(CC(C)CCCC(C)(C)O)OC (stereo not given)	inactive	
C[N+](C)(C)CCCCCC[N+](C)(C)C	inactive	
Cc1cc(C)nc(NS(=O)(=O)c2ccc(N)cc2)n1	inactive	
CN1C(=O)c2ccccc2C1=O	inactive	
CC1(C)C2=CCCC(C)(C)[C@]23CC[C@H]1C3	inactive	
